# High-throughput results (PubChem BioAssay)
# HCMV inh: qHTS Assay for inhibitors of the human cytomegalovirus (HCMV) | HFF cells, HCMV-luciferase reporter, 72 h; hits give low values | activity change, negative = inhibition, % at 57.5 µM | actives 4.5% (n = 410,000) | AID 1259415, 2018; in the data active means activity change below about -60%; inconclusive means no clear call, values can overlap the other calls; inactive means above about -39%
#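 Two-dose cell screen: HFF monolayers treated with compounds and infected with luciferase-expressing HCMV at 1 PFU/cell, 72 h at 37C, then lysed for luciferase measurement.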
# LASV entry inh: qHTS for Inhibitors of binding or entry into cells for Lassa Virus; Lassa virus pseudotype entry inhibition, cell reporter; Potency, µM (titrated, usually from 37.9 µM), inactives show top-dose activity change, negative = inhibition, usual class: inhibitors; actives 1.2% (n = 300,000); calls by dose curve; tested in HEK293 cells; further: potency means the concentration at half of the fitted maximal effect; nearly all actives have a fitted effect of over 50% in size
# FMDV inh: High Throughput Screening for Foot and Mouth Disease Virus Antivirals; Potency, µM (series often up to 57.9 µM), for the others: top-dose activity change, negative = inhibition, usual class: inhibitors; actives 1.2% (n = 410,000); FMDV antiviral cell-based qHTS; calls by dose curve; tested in HEK293T cells; further: read-out not given here; potency means the concentration at half of the fitted maximal effect; nearly all actives have a fitted effect of over 45% in size
# Marburg entry inh: qHTS for inhibitors of binding or entry into cells for Marburg Virus | Potency, µM (series often up to 37.8 µM), for inactives: at the top dose activity change, negative = inhibition, most hits filed as inhibitors | actives 1.8% (n = 300,000) | AID 540276, 2011 | Marburg virus pseudotyped entry inhibition, cell reporter; calls by dose curve; tested in HEK293 cells; further: potency means the concentration at half of the fitted maximal effect
# Active calls of the source: *; ? = inconclusive; . = no result shown; [ ] = remark or other dose. Most compounds without a hit are left out; they make up all but 6.2% or so of the library. On the % scale 0 is the no-effect control and ±100 the full control effect.
SMILES,HCMV inh,LASV entry inh,FMDV inh,Marburg entry inh
COc1ccc(C(=O)C(CCCCC(CN(C)C)C(=O)c2ccc(OC)cc2)CN(C)C)cc1 (configuration not stated),?,?,-9%,?
CCC(C)Nc1nc(-c2cccc(OC)c2O)nc2ccccc12 (configuration not stated),55,?,28µM*,?
O=C(C[n+]1cc(-c2ccccc2)n2c1CCC2)N1c2ccccc2Sc2ccccc21,-35,5%,?,-18%
O=C(C1CC(=O)N(C2CCCC2)C1)N1CCN(c2ccccc2F)CC1 (configuration not stated),4,.,-23%,.
COc1ccc(Cc2nc3ccc(C(=O)N4CCN(C)C(C)C4)cc3o2)cc1OC (configuration not stated),-64*,?,?,?
Nc1nnc(CSc2ccc(Cl)cc2)s1,12,-11%,0%,-1%
COc1ccc(-c2cc(=O)oc3cc(OCC(C)=O)ccc23)cc1,14,?,-18%,?
O=[N+]([O-])c1ccc(O)c(/C=N\N=C2c3ccccc3-c3ccccc32)c1,-89*,?,?,14µM*
CCN(CC)C(=O)COc1ccc(CC(=O)O)cc1OC,-8,0%,2%,-21%[46.1 µM]
CN1CCC(OC(c2ccccc2)c2ccc(Cl)cc2)C1 (configuration not stated),-38,?,-12%,7.1µM*
Cc1ccccc1-n1c(SCC(=O)Nc2ccc(Cl)cc2F)nnc1-c1cc2occc2n1C,-22,-13%[46.1 µM],-2%,.
O=C1CCC(C(=O)OCC(=O)Nc2ccc(Cl)cc2C(F)(F)F)=NN1,-19,.,-24%,.
COc1ccc(C(=O)N/N=C/C(Br)=C/c2ccccc2)cc1,-65*,6%,-6%,-2%
Cc1csc(NC(=O)c2cc3c(s2)CCCCC3)n1,?,2.2µM*,8.9µM*,?
CC(=O)N1CCN(c2ccc(S(=O)(=O)NCCN(C(C)C)C(C)C)cc2[N+](=O)[O-])CC1,-6,-4%,-18%,1%
CCc1ccccc1N1C(=O)N(Cc2cccc(Cl)c2)c2ccccc2S1(=O)=O,-105*,-23%[46.1 µM],?,.
CC(C)CCN1C(=O)CSCC1(C)C(=O)NCc1ccccc1 (configuration not stated),85,.,-9%,.
CN(c1ccc(C(=O)N2CCN(Cc3ccccc3)CC2)cc1)S(=O)(=O)c1ccc(Cl)cc1,-63*,-11%[46.1 µM],-23%,?
CCN(CC)CCOCCOC(=O)C(CC)(CC)c1ccccc1,17,?,-11%,-71%
C=C1CCCC2OC(CC3=CC4/C(C)=C/CC(C)CC(/C=C(\C)C(O)C5CC(O)C(O)C(CCC(O)/C=C/C(C)=C/CCC6=NCCC(C3)C64C)O5)OC(=O)CC3OC(C(O)C1)C(O)C3O)CC(O)C2O (configuration not stated),-78*,.,.,.
N#C/C(=C\c1ccc(OCc2ccc(C(=O)O)cc2)cc1)C(=O)N1CCOCC1,-4,1.8µM*,?,0.92µM*
O=C1CN(C(=O)c2ccc(S(=O)(=O)N3CCCCC3)cc2)C(c2ccc(F)cc2)c2cc(F)ccc2N1 (configuration not stated),0,-9%[46.1 µM],-2%,?
COc1ccc(Cn2c(C(=O)O)c(CNCc3ccc(SC)cc3)c3ccc(OC)cc32)cc1,-91*,?,?,.
O=C(COc1ccccc1Cl)Nc1ccc(N2CCCC2)cc1,3,.,-13%,.
O=C(C1CCN(S(=O)(=O)c2cccnc2)CC1)N1CCN(C2CCCC2)CC1,.,0%,-12%,16%[46.1 µM]
SMILES,HCMV inh,LASV entry inh,FMDV inh,Marburg entry inh
CN(C)S(=O)(=O)N1CCC(Oc2cccc(C(=O)N3CCCCCCC3)c2)CC1,.,11µM*,?,-1%
CCOc1ccc(N(C(=O)c2snc(C(N)=O)c2N)C(C(=O)NCC2CCCO2)c2ccco2)cc1 (configuration not stated),-36,?,-6%,13µM*
C=C(C)CNC(=O)c1ccc2nc(Cc3ccc(OC)cc3)oc2c1,103,6.3µM*,16%,-17%
C[C@H](NC(N)=O)C(=O)OCC(=O)NCc1cccs1,?,-3%,-4%,6%
COc1cccc(-c2nc(NC(C)C)c3ccccc3n2)c1O,-15,-10%,?,-29%
Cc1ccc(S(=O)(=O)N2CCOCC2)cc1NC(=O)c1cc2ccccc2oc1=O,-101*,7%[46.1 µM],-2%,12%[46.1 µM]
c1ccc(N2CCN(c3nnc(Cc4cccnc4)c4ccccc34)CC2)nc1,?,0%,10µM*,17%
COc1ccc(NS(=O)(=O)c2cccc(NC(=O)CCC(=O)c3cccs3)c2)cc1,-34,10%,43%,1%
Cc1ccc(C(=O)Nc2ccon2)cc1S(=O)(=O)N1CCCCCC1,-101*,1%,15%,8%
CN(C)c1ccc(C#Cc2ccc3cc(CCCO)oc(=O)c3c2)cc1,66,.,32%,.
N#C/C(=C\c1cccc([N+](=O)[O-])c1)C(=O)NCc1ccc(Cl)cc1,-98*,0%,?,?
CCOc1ccc(-c2nc(-c3ccc(OC)cc3)no2)cc1OCC,1,5%,-1%,7%
Cc1ccc2oc(C(=O)N(C)Cc3cnccn3)c(C)c2c1,10,12%[46.1 µM],34%,17%[46.1 µM]
COc1cc(Cl)cc(/C=N\NC(=O)c2ccc3c(c2)OCO3)c1O,-60*,.,-6%,.
CC(C)C(=O)N[C@@H]1c2ccccc2CC[C@@H]1OCc1ccccc1,-82*,.,0%,.
O=C(NCc1cccnc1)c1ccc(COc2ccc3c(c2)CCC3)o1,24,?,18µM*,23µM*
CCOc1ccc(N(CC(=O)Nc2ccccc2OC)S(=O)(=O)c2ccccc2)cc1,-87*,.,2%,.
CC(=O)OC1CC2C(C)(C)C(=O)CC[C@]2(C)C2CC[C@]3(C)C(=CC(=O)OC3c3ccoc3)[C@]12C (some centres not stated),.,.,-5%,.
O=C1NC2C(=CC(O)C(O)C2O)c2cc3c(cc21)OCO3 (configuration not stated),-77*,1µM*,?,?
CCCN(CCC)C(=O)c1ccc2c(=O)n(Cc3ccco3)c(=S)[nH]c2c1,-90*,-22%,-22%,6%
COc1cc2c(cc1[N+](=O)[O-])-c1ccc([N+](=O)[O-])cc1C2=NO,-94*,.,-22%,.
Cc1ccc(C)c(-c2cc(C(=O)Nc3nccs3)c3ccccc3n2)c1,-71*,-24%,?,-13%
COc1ccc(C(c2nnnn2Cc2ccc(F)cc2)N2CCN(c3ccc(OC)cc3)CC2)cc1 (configuration not stated),30,3.2µM*,0%,?
O=C(N/N=C/C=C/c1ccccc1)c1n[nH]c2c1CCC2,-21,-5%,38%,?
CN(C)CC/C=C1\c2ccccc2COc2ccccc21,-10,?,-19%,4µM*
COc1ccc(OC)c(S(=O)(=O)N2CCC(C(=O)Nc3ccccc3)CC2)c1,-4,-1%[46.1 µM],-19%,?
CSc1ccc(/C=C/C(=O)c2ccc(O)cc2)cc1,-5,-32%,-36%,-20%
CC(NC(=O)CCCCCCN1C(=O)c2ccccc2C1=O)c1ccc2c(c1)CCCC2 (configuration not stated),-39,-5%,0%,-6%
CCOC(=O)c1ccccc1NC(=O)CN(c1ccccc1)S(=O)(=O)c1ccc(OCC)cc1,?,-14%[46.1 µM],-23%,2%[46.1 µM]
